# FBA Mtb inh = inhibitors of M. tuberculosis fructose-bisphosphate aldolase; purified M. tuberculosis FBA, fluorescence read-out; inhibition, % at 1 µM; actives 2.3% (n = 360,000); in the data active = inhibition above about 27%
# Target sequence (P9WQA3 whole entry, looked up): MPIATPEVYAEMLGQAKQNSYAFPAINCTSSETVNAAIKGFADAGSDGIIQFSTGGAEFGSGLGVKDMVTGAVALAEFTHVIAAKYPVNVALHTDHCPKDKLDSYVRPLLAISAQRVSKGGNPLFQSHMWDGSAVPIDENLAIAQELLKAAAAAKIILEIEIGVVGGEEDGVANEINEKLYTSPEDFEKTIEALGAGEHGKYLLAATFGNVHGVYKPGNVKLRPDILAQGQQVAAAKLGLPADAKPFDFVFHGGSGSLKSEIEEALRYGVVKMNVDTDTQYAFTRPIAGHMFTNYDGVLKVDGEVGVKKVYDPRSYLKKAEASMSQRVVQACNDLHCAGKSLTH
# PfHsp40 rescue = compounds rescuing yeast from Plasmodium falciparum HSP40 toxicity; actives 0.68% (n = 340,000); growth rescue, % at 12.5 µM; S. cerevisiae expressing PfHsp40, growth rescue, ATP luminescence; in the data active = growth rescue above about 28%, passing the limit was not always enough; inconclusive = no clear call, values can overlap the other calls;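 also: yeast W303a lacking pdr1 and pdr3 grown in galactose medium; growth measured after three days at 30 °C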
# BJeLR viability = BJeLR cell viability loss. BJeLR (HRASV12) viability, CellTiter-Glo ATP luminescence, 48 h. inhibition, % (concentration not given with the values). actives 0.17% (n = 300,000). AID 1554; in the data active = inhibition above about 50%; inconclusive = no clear call, values can overlap the other calls
# PrPC TRFRET = cell surface PrPC inhibition, primary TR-FRET screen; TR-FRET read-out; inhibition, % at 13.8 µM; P04156; actives 0.43% (n = 370,000); in the data active = inhibition above about 24%
# PrP 5UTR inh = inhibition of PrP 5' UTR reporter expression; cell-based PrP 5' UTR mRNA reporter, plate reader; AID 488862; actives 0.35% (n = 340,000); inhibition, % (no concentration beside the values); in the data active = inhibition above about 52%
# GDH-TPI inh = counter-screen for M. tuberculosis FBA inhibitors: GDH-TPI coupled enzymes; GDH-TPI coupled enzyme counterscreen, NADH absorbance; inhibition, % at 4.8 µM; actives 1.2% (n = 360,000); in the data active = inhibition above about 30%
# PrP 5UTR single = prion 5' UTR mRNA inhibition, cherry-pick retest; shares compounds with PrP 5UTR inh; cell-based prion protein 5' UTR reporter, plate reader; inhibition, % at 2.5 µM; actives 48% (n = 1,100); AID 504592; in the data active = inhibition above about 54%; inconclusive = no clear call, values can overlap the other calls
# Numbers stand for hits; n = inactive; u = inconclusive; x = no result shown. Hits are enriched below; roughly 4.5% of the tested compounds scored in any of these assays.
SMILES,FBA Mtb inh,PfHsp40 rescue,BJeLR viability,PrPC TRFRET,PrP 5UTR inh,GDH-TPI inh,PrP 5UTR single
Cc1ccc(S(=O)(=O)N(C)[C@H]2C[C@H]3c4cc(-c5ccccc5C)ccc4CCN3C[C@H]2[C@H](C)O)cc1,x,x,x,n,x,x,x
Cn1c(NC(=O)c2ccc(F)cc2)c(-c2cccs2)c(=O)c2ccccc21,n,n,n,n,n,n,x
COc1ccc(COc2cc(-c3cccc(OC)c3)nc3ccc(NC(=O)c4ccc(C)cc4)cc23)cc1,n,n,n,n,n,n,x
CN(C)S(=O)(=O)c1cccc(NC(=O)C2CCCN(C(=O)c3ccc(Cl)cc3)C2)c1 (stereo not given),n,x,x,n,x,n,x
NC(=O)c1nsc(C(=O)N(CC(=O)NCc2ccc3c(c2)OCO3)C2CCCC2)c1N,n,n,n,n,76,n,n
C[C@H](O)[C@@H]1CN2CCc3ccc(N4CCOCC4)cc3[C@@H]2C[C@@H]1N(C)C(=O)c1ccco1,x,x,x,n,x,x,x
O=C1c2ccccc2C(O)(c2ncc[nH]2)N1C1CCCCC1 (stereo not given),n,n,n,n,69.3,n,n
N[C@@H](Cc1ccccc1)C(=O)N1C[C@H]2C[C@@H](C1)c1cccc(=O)n1C2,n,n,n,n,67,n,n
O=C1OC(Sc2ccccc2)(c2ccccc2)c2ccccc21 (stereo not given),n,n,x,n,n,n,x
CCCCn1c(-c2ccccc2)nc2c(=O)n(C)c(=O)[nH]c21,195.5,n,n,n,77.8,n,n
CCC1(c2ccccc2)NC(=S)N(c2ccc(C)cc2)N1 (stereo not given),n,n,n,n,76.2,n,n
COc1cccc(OC)c1NC(=O)OCCN1CCCC12CCC(c1ccccc1)CC2 (stereo not given),x,x,x,n,x,x,x
O=C(COc1ccc2ccccc2c1Br)Nn1cnnc1,n,n,n,n,n,n,x
Cc1ccc(OCC(=O)N2CCC3(CC2)CC(=O)c2ccccc2O3)cc1,n,n,n,n,n,n,x
CC(=Nc1ccccc1)C1=C(O)C(Cc2ccc(O)cc2)NC1=O (stereo not given),n,n,x,n,53.8,n,89.0
c1ccc(-c2ccc(-c3nc(-c4ccccn4)no3)cc2)cc1,n,n,80.8,n,88.8,n,90.8
COc1ccc(OC)c(-c2nnc3n2N=C(c2ccc(OC)c(OC4CCOC4)c2)CS3)c1 (stereo not given),n,n,x,n,71.7,n,81.2
CCNC(=O)C1(C)CCCN1C(=O)c1cc(OC)c(OC)c(OC)c1 (stereo not given),n,x,x,n,x,n,x
O=C1/C(=C\c2ccc([N+](=O)[O-])cc2)CCc2ccccc21,n,n,n,n,n,n,x
C[C@@H]1CN([C@@H](C)CO)C(=O)c2cc(NC(=O)C3CC3)ccc2O[C@@H]1CN(C)Cc1ccc(Cl)c(Cl)c1,n,n,x,n,n,n,x
CCc1nc(N2CCCC2)c(C#N)c2c1CCCC2,n,n,n,n,n,n,x
c1ccc2nc(-c3ccc(N4CCOCC4)cc3)ccc2c1,n,n,n,n,74.6,33.0,66.6
COc1ccc(C(NC(=O)c2cccnc2)c2cc(Cl)c3cccnc3c2O)cc1OC (stereo not given),n,u,n,n,88.7,n,n
CCOc1ncccc1C(=O)N1CCN(c2cccc(C)c2C)CC1,n,n,n,n,70,n,86
Cc1cccc(C(=O)N(Cc2ccco2)c2c(N)n(Cc3ccccc3)c(=O)[nH]c2=O)c1,n,n,x,n,90,n,n
SMILES,FBA Mtb inh,PfHsp40 rescue,BJeLR viability,PrPC TRFRET,PrP 5UTR inh,GDH-TPI inh,PrP 5UTR single
Cc1ccc(CN2CCCCC(NC(=O)Nc3cccc([N+](=O)[O-])c3)C2=O)cc1 (stereo not given),x,x,x,n,x,x,x
O=C(Nc1ccc(F)cc1)OC[C@@H]1CSCCS(=O)(=O)N1,x,x,x,n,x,x,x
Cc1cccc(C)c1NC(=O)COC(=O)COc1ccc2c(C)cc(=O)oc2c1,n,n,n,n,n,n,x
Cc1ccc(N2C(=O)c3cccc4c(N)ccc(c34)C2=O)c2cccnc12,n,n,n,n,73.8,n,85.6
CC(=O)OCC12CC(OC(=O)CC(C)C)C(C)=CC1OC1C(O)C(OC(C)=O)C2(C)C12CO2 (stereo not given),n,x,x,87,91,n,93
CNC(=O)COC(=O)/C=C/c1cccc(F)c1,n,n,n,n,57.9,n,n
C[C@H]1[C@H](NC(=O)c2ccc(Cl)c(Cl)c2)CC[C@@]23CCCN2C(=O)CCC[C@@H]13,x,x,x,n,x,x,x
O=C(Cn1c(=O)c2cccn2c2cccnc21)NCCCN1CCN(c2ccccc2)CC1,x,x,x,n,x,x,x
COc1c2ccoc2nc2c(OC)c(O)ccc12,n,n,n,n,n,n,x
COc1cccc(Oc2cn[nH]c2-c2ccc(OC)cc2O)c1,n,n,n,n,n,n,x
O=C(NC(=S)Nn1cnnc1)c1ccccc1Cl,n,n,n,n,78,n,n
C=CCN(C(=O)[C@@H](CCCC)[C@@H](O)c1ccc(C(C)=O)cc1)c1ccccc1,x,x,x,n,x,x,x
CCC1CCCCN1C(=O)COc1ccc2c3c(c(=O)oc2c1)CCC3 (stereo not given),n,n,x,n,n,n,x
O=C(/C=C\Nc1ccccn1)c1ccccc1,n,n,n,n,n,n,x
CC(C)OC(=O)c1cc(C(=O)c2cc(Br)ccc2O)coc1=N,n,n,n,n,63,n,n
CCCN1CCN(C(=O)C2CCN(c3nnc(C)c4c(C)n(-c5ccc(C)cc5)nc34)CC2)CC1,n,n,n,n,n,n,x
Cc1ccc(Cc2c(-c3ccc(C)cc3)nc3ccc(Br)cn23)cc1,n,x,x,n,x,n,x
Cc1cc(=O)n(C)c2ccccc12,n,n,n,n,n,n,x
Cc1cccc(N2CCN(C(=O)c3ccc(Cl)c(NC4=NC5CS(=O)(=O)CC5S4)c3)CC2C)c1 (stereo not given),n,n,n,n,n,n,x
COc1cc(C=c2c3ccccc3n3c2cc(-c2ccccc2)[n+]3C)cc(OC)c1OC,n,n,x,n,n,n,x
O=C(Nc1nnc(Cc2ccccc2)s1)Nc1ccccc1F,n,n,n,n,n,n,x
O=C(COC(=O)c1ccc[nH]c1=O)Nc1ccc(N2CCCCC2)cc1,n,n,x,n,62,n,u
COc1ccc(NC(=O)COC(=O)Cc2c[nH]c3ccccc23)cc1OC,n,n,n,n,68.4,n,n
O=C(CCS(=O)(=O)Cc1ccccc1)N1CCN(c2ccc([N+](=O)[O-])cc2)CC1,n,n,n,n,80,n,n
Cc1ccc(CNC(=O)C2CCN(c3nnc(N4CCCC4=O)s3)CC2)cc1,n,n,n,n,69,n,n
SMILES,FBA Mtb inh,PfHsp40 rescue,BJeLR viability,PrPC TRFRET,PrP 5UTR inh,GDH-TPI inh,PrP 5UTR single
Cc1ccccc1N1C(=O)CC2(CCCC2)CC1=O,n,n,n,n,82,n,n
COC(=O)CSCC(=O)Nc1nnc(-c2cccc(C)c2)s1,n,n,x,n,n,n,x
CCOC(=O)C1=C(C)OC(N)=C(C#N)C1c1cc(OC)c2c(c1)OCO2 (stereo not given),n,n,n,n,n,n,x
S=c1[nH]nc(-c2cc(-c3ccccc3)n[nH]2)n1/N=C/c1cccc2ccccc12,x,x,x,n,x,x,x
CN(C)CC(C)(C)CNS(=O)(=O)c1ccc(OC(F)(F)F)cc1,n,n,n,n,59,n,n
Cc1ccc(-n2nc(C)c(Sc3ccccc3[N+](=O)[O-])c2N)cc1,n,n,n,n,n,n,x
